Bioassay records from PubChem.
KAT2A inh: inhibitors of human GCN5L2 histone acetyltransferase. Q92830. GCN5L2 HAT assay, ThioGlo1 CoA-SH fluorescence. Potency, µM (titrated, usually from 58.9 µM), for the others: top-dose activity change, negative = inhibition, most hits filed as inhibitors. actives 0.21% (n = 390,000). AID 504327; further: potency means the concentration at half of the fitted maximal effect; on the % scale 0 is the no-effect control and ±100 the full control effect
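Free CoA generated was detected with ThioGlo1 (50uM) fluorescence at Ex340nm/Em540nm, read immediately and after 20 min at room temperature. Enzyme, 20 nM in HEPES pH 7.5 buffer, saw compounds 15 min before adding 75uM H3(1-25) peptide and 70uM acetyl-CoA.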
PLK1 PBD block: blocks phosphopeptide binding to human PLK1 polo-box domain; P53350; actives 2.8% (n = 360,000); Plk1 PBD binding of FITC phosphopeptide, fluorescence polarization; Potency, µM, for inactives: max response, negative = inhibition, hits mostly inhibitors; further: potency means the concentration at half of the fitted maximal effect; series mostly up to about 57 µM; on the % scale 0 is the no-effect control and ±100 the full control effect; nearly all actives have a fitted effect of over 65% in size
JMJD2A Tudor inh: inhibitors of human JMJD2A Tudor domain | AID 504339 | Potency, µM (doses to about 114 µM), without a hit: at the top dose activity change, negative = inhibition, actives largely listed as inhibitors | O75164 | AlphaScreen JMJD2A-Tudor / H3K4me3 peptide binding | actives 4.4% (n = 390,000); further: potency means the concentration at half of the fitted maximal effect; on the % scale 0 is the no-effect control and ±100 the full control effect; nearly all actives have a fitted effect of over 50% in size
Target sequence (O75164 whole entry, looked up, the tested form may be a part): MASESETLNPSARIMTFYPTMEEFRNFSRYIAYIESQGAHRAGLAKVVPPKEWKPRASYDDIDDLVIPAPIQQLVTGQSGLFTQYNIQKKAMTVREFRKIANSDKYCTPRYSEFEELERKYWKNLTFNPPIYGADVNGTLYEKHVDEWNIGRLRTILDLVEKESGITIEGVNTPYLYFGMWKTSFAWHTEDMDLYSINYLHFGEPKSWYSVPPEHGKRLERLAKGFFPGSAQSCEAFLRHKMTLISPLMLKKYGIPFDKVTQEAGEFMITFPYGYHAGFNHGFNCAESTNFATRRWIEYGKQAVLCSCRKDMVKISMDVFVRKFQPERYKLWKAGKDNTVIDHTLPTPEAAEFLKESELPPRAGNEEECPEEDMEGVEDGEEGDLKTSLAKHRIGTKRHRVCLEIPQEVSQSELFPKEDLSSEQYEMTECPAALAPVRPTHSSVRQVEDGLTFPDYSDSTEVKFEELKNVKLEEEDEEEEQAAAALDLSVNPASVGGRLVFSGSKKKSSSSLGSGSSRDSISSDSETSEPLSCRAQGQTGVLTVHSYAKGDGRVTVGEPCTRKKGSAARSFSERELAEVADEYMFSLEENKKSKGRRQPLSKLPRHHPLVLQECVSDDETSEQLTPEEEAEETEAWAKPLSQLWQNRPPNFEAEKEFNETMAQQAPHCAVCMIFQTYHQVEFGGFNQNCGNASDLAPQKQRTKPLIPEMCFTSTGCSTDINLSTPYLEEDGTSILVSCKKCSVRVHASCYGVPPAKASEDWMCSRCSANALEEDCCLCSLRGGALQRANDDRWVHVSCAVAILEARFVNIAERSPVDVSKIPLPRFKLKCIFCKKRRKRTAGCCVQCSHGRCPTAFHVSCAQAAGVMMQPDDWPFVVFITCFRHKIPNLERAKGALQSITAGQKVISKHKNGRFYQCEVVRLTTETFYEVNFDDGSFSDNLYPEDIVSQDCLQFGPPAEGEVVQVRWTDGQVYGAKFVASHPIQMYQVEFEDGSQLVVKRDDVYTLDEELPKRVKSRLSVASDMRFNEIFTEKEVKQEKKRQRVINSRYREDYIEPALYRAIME
HP1b chromo inh: inhibitors of HP1-beta chromodomain binding to methylated histone tails; AlphaScreen HP1-beta / biotin-H3K9me3 peptide binding; Potency, µM (series often up to 114 µM), inactives show top-dose activity change, negative = inhibition, usual class: inhibitors; AID 540317; actives 0.56% (n = 390,000); further: potency means the concentration at half of the fitted maximal effect; nearly all actives have a fitted effect of over 70% in size
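HP1-beta protein (50 nM final) preincubated 30 min at room temperature with biotinylated H3(1-18)K9me3 peptide (50 nM) in PBS pH 7.4, 0.01% Tween-20, then compound added for 30 min. AlphaScreen streptavidin donor/nickel chelate acceptor beads (10 ug/mL final), 30 min dark, luminescence read.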
BAZ2B block: inhibitors of human BAZ2B bromodomain. Q9UIF8. AID 504333. actives 4.4% (n = 360,000). Potency, µM (doses to about 114 µM), for the others: top-dose activity change, negative = inhibition, usual class: inhibitors. AlphaScreen BAZ2B-H3K14Ac peptide displacement; further: potency means the concentration at half of the fitted maximal effect; on the % scale 0 is the no-effect control and ±100 the full control effect; nearly all actives have a fitted effect of over 60% in size
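Inhibition is scored as reduced AlphaScreen emission. The BAZ2B/b-H3(5-23)K14Ac complex (50 nM each) in PBS pH 7.4, 0.01% Tween-20 meets compound (up to 110 uM) for 30 min at RT before bead addition.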
PI5P4Ka inh: inhibitors of human PI5P4K alpha; max response, %; AID 652105; PI5P4Kalpha enzyme, ADP-Glo luminescence, 60 min; active compounds read low; actives 1.2% (n = 330,000); P48426; active means max response of -50% or lower; inconclusive means between -30% and -50%; inactive means -30% or higher; further: value at the top dose of about 77 µM; on the % scale 0 is the no-effect control and ±100 the full control effect
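Quantitative HTS of the MLSMR library against PI5P4Kalpha with substrate. ATP added last at 5 microM final; room temperature, 60 minutes. Remaining ATP depleted, ADP converted and read as luminescence.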
The depositor's hits bear a star; ? = inconclusive; . = no result given; [ ] = dose if it differs, or a comment. The list is not random: actives were taken first. Their share in the collection is about 7%. Unless noted, the call rests on the fitted dose curve; in most records, active means well fitted curve in the direction sought with a large enough effect; inconclusive means small, poorly fitted or top-dose-only effect, or another doubt; inactive means no such curve, though single readings can be large; an effect the other way counts as inactive or inconclusive.

SMILES | KAT2A inh | PLK1 PBD block | JMJD2A Tudor inh | HP1b chromo inh | BAZ2B block | PI5P4Ka inh
CNc1c(NC(=O)COc2ccc(Cl)cc2)c(=O)oc2ccccc12 | -6% | -24% | -3% | 64% | -11% | -1
CCOC(=O)[C@]12CCCC=C1N(Cc1ccc3c(c1)OCO3)C(=O)[C@H](CC(=O)N1CCOCC1)C2 | . | -22% | . | . | . | 2
COC(=O)C(Cc1c[nH]c2ccccc12)NC(=O)c1ccc2nc[nH]c2c1 (centres undefined) | -13% | -6% | -16% | 22% | -7% | 9
O=C(NCc1cccnc1)c1nn(-c2ccccc2F)nc1CO | -3% | . | -12% | 11% | -1% | .
CC1CCC(=O)N(CCOc2ccccc2)CC1 (centres undefined) | 4% | 27µM* | ? | 9% | 8% | -4
COc1ccc(CNC(=O)CSc2nnc3c(n2)[nH]c2ccccc23)cc1 | -5% | -2% | -8% | 22% | -5% | -7
CCOC(=O)c1c(-c2ccc(C)o2)csc1NC(=O)CSc1nncs1 | ? | ? | 56µM* | ? | -3% | .
COc1ccccc1N1CCN(C(=O)CCNS(=O)(=O)c2ccc3c(c2)CCN3C(=O)C2CC2)CC1 | -2% | . | -12% | 31%[57 µM] | 0% | .
Cc1noc2ncnc(N3CCCC(C(=O)NC(C)C)C3)c12 (centres undefined) | -18% | . | -7% | 4% | 3%[57.1 µM] | .
O=C(OCc1ccccc1C(F)(F)F)c1ccc(Br)c(S(=O)(=O)N2CCOCC2)c1 | . | -12% | -8% | 36% | . | 1
COc1ccc(CCN(C)C(=O)CN2C(=O)c3ccccc3S2(=O)=O)cc1OC | -2% | ? | 79µM* | ? | -2% | 1
CN(Cc1ccccc1)C1=CC(=[N+]2CCCC2)CC(C)(C)C1 | -4% | ? | 8.9µM* | ? | 3% | -6
CS(=O)(=O)c1nsc2nc(=O)c(/C=C3\C=Nc4ccccc43)c(N)n12 | -6% | -21% | -14% | 20% | -3% | -72*
NC(=O)C1CCN(CC(O)COCc2ccccc2Cl)CC1 (centres undefined) | -2% | -17% | -12% | 11% | 0% | 1
COC(=O)c1sc(N2C(=O)C(O)=C(C(=O)c3ccc(C)o3)C2c2ccco2)nc1C (centres undefined) | -22% | 30µM* | -26% | 7% | -5% | -18
CC(C)C[C@@H](CNCC(=O)[C@H](Cc1c[nH]c2ccccc12)NC(=O)c1[nH]cnc1C(=O)N[C@H](CN)CC(C)C)NC(=O)c1nc[nH]c1C(=O)N[C@@H](CC(=O)O)C(=O)O | . | -8% | 40µM* | ? | . | ?
CCOc1nc(NCCO)nc(NCCC2=CCCCC2)n1 | 0% | -19% | -8%[11.4 µM] | -1% | -3% | 8
Cc1cc2c(s1)c1cnn(Cc3ccc(C#N)cc3)c(=O)c1n2C | . | . | -3% | . | . | .
CC(=O)c1cccc(NC(=O)CCS(=O)(=O)c2cccc3nsnc23)c1 | -4% | 24µM* | -27%[57.1 µM] | -38% | -4% | -8
O=C1[C@@H]2[C@@H](CN3CN(c4ccccc4)N=C(c4ccccc4)[C@@]23c2ccccc2)C(=O)N1c1ccccc1 | . | -24% | 89µM* | ? | . | -4
O=[N+]([O-])c1cccc(-c2n[nH]c(=S)n2-c2ccc(Br)cc2)c1 | -4% | -28% | ? | -1% | -37% | -8
CSc1ccc(C(c2c(C(=O)O)[nH]c3ccccc23)c2c(C(=O)O)[nH]c3ccccc23)cc1 | -26% | 11µM* | -19% | 15% | 50µM* | -10
CNC(=S)N(CCc1c(C)[nH]c2ccc(Cl)cc12)Cc1cccnc1 | ? | -3% | ? | -12% | 71µM* | -4
O=C(N/N=C/C=C/c1ccco1)/C(=C/c1ccccc1)NC(=O)c1ccccc1 | 28% | 30µM* | 79µM* | -21% | -4% | -57*
COc1ccc(/C=C2\SC(=Nc3ccccc3Cl)NC2=O)c(OC)c1 | . | ? | . | . | . | -20
COc1ccc(C2c3[nH]c4ccccc4c3C[C@H]3C(=O)N(C4CCN(Cc5ccccc5)CC4)CC(=O)N23)c(OC)c1 (some centres undefined) | -3% | ? | 22µM* | -16% | -37% | 5
COc1cccc(C=O)c1OC(=O)N1CCOCC1 | 28% | -10% | -9% | 59% | -18% | -8
Cc1cccc(-n2c(=O)c3c(c4cc(C)ccc4n3C)n(CC(=O)Nc3ccccc3C(F)(F)F)c2=O)c1 | -4% | . | -3% | 37% | 3% | .
